According to a collection of fitness landscapes (doi:10.1016/j.celrep.2020.107928):
The full ranking holds about 81,000 sequences; the median of “one-hybrid fitness for binding parS DNA” is about -0.17, and the highest 2% start at about 0.51. Shown is part of a subset that was picked to be rich in the highest values.

B1: Caulobacter ParB omega fusion; a variant is named by its letters at X, in order, B8GW30 (parent)
chain: MESVVVGEPGMSEGRRGLGRGLSALLGEVDAAPAQAPGEQLGGSREAPIEILQRNPDQPRRTFREEDLEDLSNSIREKGVLQPILVRPSPDTAGEYQIVAGERAWRAAQRAGLKTVPIMVRELDDLAVLEIGIIENVQRADLNVLEEALSYKVLMEKFERTQENIAQTIGKSXSHVANXMRLLXLPDEVQSYLVSGELTAXHARAIAAAADPVALAKQIIEGGLSVRETEALARKAPNLSAGKSKGGRPPRVKDTDTQALESDLSSVLGLDVSIDHRGSTGTLTITYATLEQLDDLCNRLTRGI

Variants of: B1
Assay: one-hybrid fitness for binding parS DNA (scaled: cognate 1, non-cognate 0); higher = stronger binding
Conditions: with parS DNA site
Procedure, shortened: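 Pre- and post-selection plasmids were Illumina-sequenced, three replicate libraries were pooled, and any variant with under 10 reads was removed. The libraries were Caulobacter ParB with four specificity codons randomised, selected in E. coli USO through a HIS3 reporter whose site is 19 bp from the promoter. Cells grew 48 hours at 37°C on M9 without histidine, with 0.1 mM IPTG and 5 mM 3-AT. Fitness is the log change in variant-to-wild-type read ratio, rescaled against cognate and non-cognate.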

Row | Variant | one-hybrid fitness for binding parS DNA
1 | REFP | ≤ 0.2
2 | GDAW | ≤ 0.2
3 | RNFK | ≤ 0.2
4 | RNAT | 0.686
5 | RNFF | ≤ 0.2
6 | RNAK | ≤ 0.2
7 | RNAM | 0.243
8 | RNFT | 0.573
9 | VNTS | ≤ 0.2
10 | NGQK | ≤ 0.2
11 | QLDA | ≤ 0.2
12 | AVCE | ≤ 0.2
13 | APET | ≤ 0.2
14 | RRTP | ≤ 0.2
15 | RRTH | ≤ 0.2
16 | RRTQ | ≤ 0.2
17 | RRTN | 0.695
18 | RRTD | ≤ 0.2
19 | RRTS | 0.651
20 | APDT | ≤ 0.2
21 | CSER | ≤ 0.2
22 | DLWS | ≤ 0.2
23 | MGLC | ≤ 0.2
24 | GWAG | ≤ 0.2
25 | KEHC | ≤ 0.2
26 | RCVT | 0.843

Row | Variant | one-hybrid fitness for binding parS DNA
27 | RPVT | ≤ 0.2
28 | REVT | ≤ 0.2
29 | RDVT | ≤ 0.2
30 | RSVT | 0.707
31 | CVDQ | ≤ 0.2
32 | ITTC | ≤ 0.2
33 | LKCF | ≤ 0.2
34 | HKKY | ≤ 0.2
35 | RIIG | 0.924
36 | RIPF | ≤ 0.2
37 | RIPR | ≤ 0.2
38 | RIIH | 0.233
39 | RIPG | 0.703
40 | RIIY | 0.398
41 | DMEL | ≤ 0.2
42 | CRVS | ≤ 0.2
43 | QASM | ≤ 0.2
44 | RYVP | ≤ 0.2
45 | RYKF | 0.257
46 | RYVD | ≤ 0.2
47 | RYVG | 0.899
48 | RYKG | 0.91
49 | RYKQ | ≤ 0.2
50 | VKQG | ≤ 0.2
51 | RVVG | 0.942
52 | RVKG | 0.941

Row | Variant | one-hybrid fitness for binding parS DNA
53 | RVVF | 0.22
54 | RVKM | 0.393
55 | RVKQ | ≤ 0.2
56 | RVVK | ≤ 0.2
57 | QSVI | ≤ 0.2
58 | DCRY | ≤ 0.2
59 | LYRG | ≤ 0.2
60 | QLEI | ≤ 0.2
61 | RRNS | 0.646
62 | RRDP | ≤ 0.2
63 | RRNN | 0.811
64 | RRDS | 0.743
65 | RRND | ≤ 0.2
66 | RRDD | ≤ 0.2
67 | RRNH | 0.256
68 | RRNP | ≤ 0.2
69 | RRDN | 0.257
70 | MPNM | ≤ 0.2
71 | LHPH | ≤ 0.2
72 | GDDG | ≤ 0.2
73 | QSME | ≤ 0.2
74 | ACRS | ≤ 0.2
75 | SHIK | ≤ 0.2
76 | VLLG | ≤ 0.2
77 | RFDN | 0.354
78 | RFNS | 0.984

Row | Variant | one-hybrid fitness for binding parS DNA
79 | RFDP | ≤ 0.2
80 | RFNH | ≤ 0.2
81 | RFDS | 0.954
82 | RFND | ≤ 0.2
83 | RMAW | 0.235
84 | WGKS | ≤ 0.2
85 | RQTE | ≤ 0.2
86 | NRHC | ≤ 0.2
87 | RRST | 0.54
88 | RRYT | 0.604
89 | RRRK | ≤ 0.2
90 | RRSK | ≤ 0.2
91 | RRDK | ≤ 0.2
92 | RRYQ | ≤ 0.2
93 | RRSQ | ≤ 0.2
94 | RRDT | 0.648
95 | RRRR | ≤ 0.2
96 | RRRT | 0.597
97 | RRDF | ≤ 0.2
98 | RRYF | ≤ 0.2
99 | SYQG | ≤ 0.2
100 | LIRC | ≤ 0.2
101 | MILL | ≤ 0.2
102 | PRDA | ≤ 0.2
103 | YSLD | ≤ 0.2
104 | WHRF | ≤ 0.2

Row | Variant | one-hybrid fitness for binding parS DNA
105 | RRCQ | ≤ 0.2
106 | RRLQ | ≤ 0.2
107 | RRWR | ≤ 0.2
108 | RRCT | 0.587
109 | RRGK | ≤ 0.2
110 | RRLM | ≤ 0.2
111 | RRGT | 0.566
112 | RRLT | 0.623
113 | RRCK | ≤ 0.2
114 | RRGM | 0.391
115 | RRWM | ≤ 0.2
116 | RRWT | 0.682
117 | SPPK | ≤ 0.2
118 | RSIQ | ≤ 0.2
119 | YRAT | ≤ 0.2
120 | EFSC | ≤ 0.2
121 | DTGT | ≤ 0.2
122 | LRWE | ≤ 0.2
123 | AHLK | ≤ 0.2
124 | MITC | ≤ 0.2
125 | RRPK | ≤ 0.2
126 | LTLY | ≤ 0.2
127 | RRQK | ≤ 0.2
128 | RRNT | 0.565
129 | DRHT | ≤ 0.2
130 | RRHR | ≤ 0.2

Row | Variant | one-hybrid fitness for binding parS DNA
131 | RRQT | 0.551
132 | RRQF | ≤ 0.2
133 | RRHT | 0.593
134 | RRNK | ≤ 0.2
135 | RRNR | ≤ 0.2
136 | HISY | ≤ 0.2
137 | PLCG | ≤ 0.2
138 | KSHC | ≤ 0.2
139 | TRTL | ≤ 0.2
140 | QHPL | ≤ 0.2
141 | TQMA | ≤ 0.2
142 | LYGV | ≤ 0.2
143 | STLG | ≤ 0.2
144 | RMFM | 0.369
145 | RMAY | 0.436
146 | RMAQ | ≤ 0.2
147 | RMFT | 0.882
148 | RMAT | 0.913
149 | RMFF | 0.206
150 | VYHP | ≤ 0.2
151 | HINR | ≤ 0.2
152 | PLDY | ≤ 0.2
153 | PNDH | ≤ 0.2
154 | RVKP | ≤ 0.2
